From PubChem BioAssay
Where “and” joins values, the source holds several entries; their conditions need not be identical. Equal values may be shown once. Calls of active or inactive are those of the source.

How the values were obtained:
[1] = compounds binding Alexa647 anti-His antibody – biochemical, small-molecule microarray, 635 nm fluorescence, artefact control for SMM control protein annotation, primary screen (AID 1128); settings: higher = more signal;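 also: score merges feature fluorescence with signal-to-noise for each printed compound spot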
[2] = test system: Human papillomavirus type 1a E7 protein (residues 1-88); experiment: HPV1a E7 small-molecule binders, primary screen, biochemical, small-molecule microarray, residues 1-88, 635 nm (AID 1129); settings: small-molecule microarray binding, fluorescence 635 nm; higher = more signal
[3] = biological target: Focal adhesion kinase 1 (Homo sapiens) (UniProt Q05397); experiment: PTK2 protein binding on printed compound slides – biochemical, small-molecule microarray, 635/667 nm fluorescence, BSA, DTT, primary screen (AID 1130); settings: 635 nm fluorescence, higher = more signal;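 also: composite of spot emission at 667 nm and signal to noise over triplicate slides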
Sequence of Focal adhesion kinase 1 (Homo sapiens) (Q05397 whole entry, looked up): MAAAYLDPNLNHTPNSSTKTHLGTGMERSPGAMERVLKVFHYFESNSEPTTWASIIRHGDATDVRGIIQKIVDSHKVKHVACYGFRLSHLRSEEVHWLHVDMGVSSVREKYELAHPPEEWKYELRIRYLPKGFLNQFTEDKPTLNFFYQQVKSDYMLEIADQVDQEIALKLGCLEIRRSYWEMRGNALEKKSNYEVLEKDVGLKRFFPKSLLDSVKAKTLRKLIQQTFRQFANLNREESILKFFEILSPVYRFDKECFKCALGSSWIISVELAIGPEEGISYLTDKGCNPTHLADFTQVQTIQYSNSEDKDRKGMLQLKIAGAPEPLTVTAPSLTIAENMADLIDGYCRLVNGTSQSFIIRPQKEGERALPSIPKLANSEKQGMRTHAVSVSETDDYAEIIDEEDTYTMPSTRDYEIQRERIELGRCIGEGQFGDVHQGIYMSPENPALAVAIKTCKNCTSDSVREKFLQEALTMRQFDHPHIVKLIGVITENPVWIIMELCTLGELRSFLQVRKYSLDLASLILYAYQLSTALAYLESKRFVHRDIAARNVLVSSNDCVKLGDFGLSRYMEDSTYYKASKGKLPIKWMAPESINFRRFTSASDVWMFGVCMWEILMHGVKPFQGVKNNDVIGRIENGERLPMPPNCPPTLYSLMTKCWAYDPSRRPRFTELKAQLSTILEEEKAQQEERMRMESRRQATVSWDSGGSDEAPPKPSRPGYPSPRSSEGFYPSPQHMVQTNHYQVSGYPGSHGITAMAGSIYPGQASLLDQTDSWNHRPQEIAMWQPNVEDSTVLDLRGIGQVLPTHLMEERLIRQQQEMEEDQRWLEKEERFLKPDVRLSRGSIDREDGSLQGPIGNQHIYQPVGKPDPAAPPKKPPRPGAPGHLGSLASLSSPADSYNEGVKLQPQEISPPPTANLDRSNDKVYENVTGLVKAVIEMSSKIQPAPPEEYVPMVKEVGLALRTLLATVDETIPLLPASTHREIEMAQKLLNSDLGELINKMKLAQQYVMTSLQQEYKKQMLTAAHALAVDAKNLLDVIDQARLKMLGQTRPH

[4] = test system: Fibrinogen (Alexa647-labelled); experiment: Alexa647-fibrinogen binding to printed small molecules – biochemical, small-molecule microarray, 635/667 nm fluorescence, artefact control for SMM control-protein annotation, profiling panel (AID 1131); settings: fibrinogen-A647 binding fluorescence, higher = more signal;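 also: z-score merges 667 nm fluorescence with per-spot signal-to-noise over triplicate slides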
[5] = biological target: Follistatin (Homo sapiens) (UniProt P19883); experiment: FST protein binding to printed compounds – biochemical, small-molecule microarray, 635/667 nm fluorescence, primary screen (AID 1132); settings: 635 nm fluorescence, higher = more signal
Sequence of Follistatin (Homo sapiens) (P19883 whole entry, looked up): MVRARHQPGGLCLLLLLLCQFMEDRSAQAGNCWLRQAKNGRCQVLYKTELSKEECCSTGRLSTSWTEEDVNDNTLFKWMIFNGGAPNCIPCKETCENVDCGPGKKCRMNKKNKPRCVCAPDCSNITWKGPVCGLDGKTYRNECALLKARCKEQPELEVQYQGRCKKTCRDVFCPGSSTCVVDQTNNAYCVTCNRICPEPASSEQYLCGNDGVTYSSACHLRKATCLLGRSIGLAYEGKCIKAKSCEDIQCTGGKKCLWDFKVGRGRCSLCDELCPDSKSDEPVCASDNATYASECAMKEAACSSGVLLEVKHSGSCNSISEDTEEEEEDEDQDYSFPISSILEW

[6] = biological target: Fibroblast growth factor 2 (Homo sapiens) (UniProt P09038); experiment: basic fibroblast growth factor binding to printed compounds – biochemical, small-molecule microarray, 635/667 nm fluorescence, primary screen (AID 1133); settings: FGF2, fluorescence 635/667, higher = more signal
Sequence of Fibroblast growth factor 2 (Homo sapiens) (P09038 whole entry, looked up): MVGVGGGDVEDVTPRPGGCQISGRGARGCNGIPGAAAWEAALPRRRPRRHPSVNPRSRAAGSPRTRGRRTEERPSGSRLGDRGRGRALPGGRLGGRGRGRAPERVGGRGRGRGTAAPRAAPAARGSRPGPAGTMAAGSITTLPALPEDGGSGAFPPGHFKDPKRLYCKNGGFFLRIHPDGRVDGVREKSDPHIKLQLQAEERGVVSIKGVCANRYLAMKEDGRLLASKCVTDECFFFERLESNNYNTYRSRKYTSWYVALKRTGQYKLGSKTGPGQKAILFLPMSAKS

[7] = JC-1 mitochondrial potential readout, lung cancer cells – cell-based, A549, JC-1 fluorescence, basal, 24 h, 100 nL, profiling panel (AID 1138); settings: higher = more signal;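 also: A549 lung adenocarcinoma cells under basal conditions with no added stimulus; test concentration not given here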
Lefty1 = Lefty1 protein binding to printed compounds – biochemical, small-molecule microarray, 635/667 nm fluorescence, primary screen (AID 1139); settings: fluorescence 635/667, higher = more signal
[8] = test system: wheat germ agglutinin (Triticum aestivum), Alexa647-labelled; experiment: Alexa647-WGA lectin binding to printed small molecules – biochemical, small-molecule microarray, 635/667 nm fluorescence, artefact control for SMM control-protein annotation, profiling panel (AID 1140); settings: WGA-A647 binding, 635 nm fluorescence, higher = more signal;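 also: score merges 667 nm feature emission with signal to noise over triplicate slides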
[9] = biological target: Luciferin 4-monooxygenase (Photinus pyralis) (UniProt P08659); experiment: inhibition of purified Photinus pyralis luciferase – biochemical, luminescence, purified enzyme, 2006 set, primary screen (AID 1141); settings: purified firefly luciferase, SteadyGlo luminescence, 30 min; higher = more signal, called active from +8 up or from −8 down;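 also: cell-free assay with purified firefly luciferase at 100 ng per well in PBS; test concentration not given here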
Sequence of Luciferin 4-monooxygenase (Photinus pyralis) (P08659 whole entry, looked up): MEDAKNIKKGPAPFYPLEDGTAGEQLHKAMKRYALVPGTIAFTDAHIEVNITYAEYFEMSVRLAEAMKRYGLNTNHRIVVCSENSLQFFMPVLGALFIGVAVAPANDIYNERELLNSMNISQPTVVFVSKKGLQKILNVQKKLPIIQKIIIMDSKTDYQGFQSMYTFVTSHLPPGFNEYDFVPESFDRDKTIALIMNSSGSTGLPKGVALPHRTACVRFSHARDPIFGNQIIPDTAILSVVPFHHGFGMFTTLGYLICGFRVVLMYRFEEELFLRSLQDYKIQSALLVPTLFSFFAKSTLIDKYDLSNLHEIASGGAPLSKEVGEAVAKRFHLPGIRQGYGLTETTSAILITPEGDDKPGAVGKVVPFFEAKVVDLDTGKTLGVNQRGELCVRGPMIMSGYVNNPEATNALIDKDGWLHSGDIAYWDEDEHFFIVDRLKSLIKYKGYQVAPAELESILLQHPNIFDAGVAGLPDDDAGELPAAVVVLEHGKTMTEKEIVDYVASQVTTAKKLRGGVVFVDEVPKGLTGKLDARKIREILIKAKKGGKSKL

| SMILES | composite z-score [1] | composite z-score [2] | composite z-score [3] | composite z-score [4] | composite z-score [5] | composite z-score [6] | z-score [7] | composite z-score (Lefty1) | composite z-score [8] | z-score [9] |
| --- | --- | --- | --- | --- | --- | --- | --- | --- | --- | --- |
| CO[C@H]1COC(=O)[C@H](C)NC(=O)CC=C[C@@H](C)[C@H](OC)COC(=O)CC=C[C@@H]1C | -0.284 | -1.4 | -0.348 | -1.86 | 1.28 | 1.71 | 0.106 | 1.62 | -0.655 | -0.885 (inactive) |
| COC(=O)C1=C(C)N(Cc2ccccc2)[C@]23O[C@](C(=O)OC)(C(=O)N2[C@@H]1c1ccccc1)[C@H]1C(=O)N(c2ccccc2)C(=O)[C@H]13 | 0.798 and 0.258 | 1.12 and 0.575 | 0.277 and 0.0443 | 0.77 and 0.267 | 0.516 and 1.01 | 0.562 and 0.626 | 0.6 and 0.565 | 0.477 and 1.27 | 1.07 and 0.541 | -0.207 (inactive) and -0.978 (inactive) |
| CO[C@H]1COC(=O)CC=C[C@@H](C)COC(=O)[C@@H](OCc2ccccc2)C=C[C@@H]1C | 0.563 | -1.07 | -0.279 | -1.44 | 1.47 | 1.74 | 1.8 | 1.65 | -1.13 | -0.917 (inactive) |
| COC(=O)[C@@]1(Cc2ccc(OC)cc2)[C@H]2c3cc(C(=O)N(C)C)n(Cc4ccc(O)c(OC)c4)c3C[C@H]2CN1C(=O)c1ccccc1 | 1.8 and 2.3 | 1.24 and 1.21 | 0.529 and 0.379 | 0.0218 and 0.962 | 0.231 and 0.715 | -0.913 and -0.134 | 1.73 and 1.22 | -0.268 and -0.542 | 1.39 and 0.989 | 1.75 (inactive) and 1.08 (inactive) |
| CCN1C(=O)[C@H]2[C@H]3[C@H](O)[C@H](O)CC(=NNC(=O)OCc4ccc(OC)cc4)[C@H]3CC[C@H]2C1=O | 0.0442 | 0.0241 | 0.0983 | 0.171 | -0.699 | -0.623 | 0.647 | 0.107 | 0.77 | -0.716 (inactive) |
| C=C[C@@H](OC)[C@H](O)c1ccc(OCCO)cc1 | 3.17 and -0.401 | -0.875 and -0.95 | 0.005 and -0.754 | -1.95 and -1.4 | -0.286 and -0.426 | -0.333 and -0.692 | 0.27 and -0.142 | -0.545 and -0.201 | 1.26 and -0.543 | -3.43 (inactive) and -3.1 (inactive) |
| C=CCN(CCCC)C(=O)C1N(c2ccc(CCO)cc2)C(=O)C2C(C(=O)O)C3C=CC21O3 (stereo not given) | -1.5 and -1.42 | -1.48 and -1.18 | -1.03 and 0.339 | -1.01 and -2.98 | -0.852 and -2.67 | -0.893 and -2.56 | -0.898 and -0.353 | -1.39 and -3.01 | 0.0666 and -1.56 | 1.5 (inactive) and -1.51 (inactive) |
| COCn1c2ccccc2c2nnc(C(C)=O)nc21 | 0.185 and -0.0618 | -0.582 and -0.0453 | 0.0699 and -0.0566 | -0.0349 and 0.202 | 0.295 and 0.221 | 0.537 and 0.273 | -1.22 and -1.45 | 0.419 and 0.53 | -0.114 and -0.144 | 0.891 (inactive) and 0.305 (inactive) |
| O=C1NC(=O)C2C1C=CC(C(O)c1ccc([N+](=O)[O-])cc1)N2Nc1ccc(Cl)cc1Cl (stereo not given) | 0.396 and 0.455 | 1.14 and 1.18 | 0.649 and 0.342 | 0.969 and 0.703 | 0.816 and 0.774 | 0.202 and -0.279 | 0.824 and -0.201 | -0.427 and -0.899 | 0.751 and 1.39 | -1.81 (inactive) and -2.34 (inactive) |
| CO[C@H]1COC(=O)CC=C[C@H](C)[C@H](OC)COC(=O)[C@@H](C)COC(=O)CC=C[C@@H]1C | 0.155 and -0.15 | 0.151 and -0.833 | 0.445 and -0.105 | -0.77 and -1.28 | 1.13 and 0.8 | 0.651 and 0.402 | 0.597 and 1.4 | 0.914 and 0.398 | -0.464 and -0.424 | -0.882 (inactive) and -1.16 (inactive) |
| O=C1C[C@]2(c3ccc([N+](=O)[O-])cc3)C(=O)N(Cc3ccccc3)c3cc(CO)ccc3[C@H]2N1C1CCCCC1 | 0.0501 and 1.06 | 0.905 and 0.134 | 0.152 and 0.0229 | -0.437 and -0.106 | 0.585 and 1.41 | 0.368 and 1.02 | -0.38 and 0.277 | 0.507 and 0.482 | -0.329 and 0.59 | 0.302 (inactive) and -0.537 (inactive) |
| C=CCN(C(=O)C1N(CCCCCCO)C(=O)C2C(C(=O)O)C3C=CC21O3)C(C)(C)C (stereo not given) | -1 and 0.0369 | -1.24 and -0.385 | -0.837 and -0.881 | -4.96 and -2.32 | -1.88 and -2.11 | -1.42 and -1.7 | 0.219 and 0.389 | -2.49 and -1.84 | -0.75 and -0.561 | -1.04 (inactive) and -0.426 (inactive) |
| C=CCN(C(=O)C1N(CCOCCO)C(=O)C2C(C(=O)O)C3C=CC21O3)C(C)(C)C (stereo not given) | -0.673 and -0.976 | -1.66 and -0.815 | -0.324 and -0.708 | -4.25 and -0.473 | -2.09 and -1.58 | -1.27 and -2.81 | -0.147 and -0.774 | -1.43 and -1.07 | -0.511 and -0.0854 | -0.352 (inactive) and 0.274 (inactive) |
| C=CCN(CCCC)C(=O)C(c1cccs1)N(C(=O)/C=C\C(=O)O)c1c(Cl)cccc1CO (stereo not given) | -0.71 and -0.792 | -0.925 and -1.1 | -0.859 and 1.27 | -2.84 and -3.52 | -2.44 and -1.69 | -2.72 and -1.18 | -0.107 and -0.132 | -2.81 and -2.2 | -0.178 and -0.7 | 1.01 (inactive) and 0.833 (inactive) |
| CC(CO)N1C(=O)[C@@H]2C3C(=O)OCCC=C[C@H]3OC23C=CCN(CCN2CCOCC2)C(=O)[C@@H]13 (stereo not given in full) | 1.29 and 1.37 | -0.795 and -0.0944 | 0.0101 and 1.02 | -0.288 and 0.15 | 0.319 and -0.0336 | -0.454 and -1.45 | -0.0837 and -0.32 | 0.373 and 0.526 | -0.0856 and 0.329 | -0.272 (inactive) and -0.263 (inactive) |
| O=C(NN=C1C[C@@H](O)[C@@H](O)[C@@H]2[C@@H]3C(=O)N(Cc4ccc5c(c4)OCO5)C(=O)[C@@H]3CC[C@H]12)OCc1ccccc1 | -0.668 | -0.429 | -0.0697 | -0.507 | -1.07 | -0.274 | -0.174 | -0.418 | -0.754 | 0.0421 (inactive) |
